# PubChem BioAssay (EPA / NIEHS)
# Records with an inconclusive call do not appear. Calls of active or inactive are those of the source. The calls were made as follows: active = hit-call score of the fitted dose curve at least 0.9, where 1 is the maximum; inconclusive = response in the unintended direction; inactive = score below 0.9.
# Legend:
# [1] = target: Estrogen receptor (Homo sapiens) (UniProt P03372); assay: OT_ER_ERaERa_1440: Odyssey Thera (OT) 24-hour HEK293T Protein-Complementation Assay for Estrogen Receptor-alpha/-alpha Homodimer (AID 2283349);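 also: hits raise fluorescence above DMSO for agonists and antagonists alike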
# Summary of the method: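 HEK293T cells stably expressing the human ER alpha ligand-binding domain (aa 310-547) as a homodimer PCA were dosed for 24 hours. Fluorescence intensity was read by laser scanning cytometry, and gain of signal was fitted relative to DMSO vehicle.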
# [2] = target: Estrogen receptor (Homo sapiens) (UniProt P03372); assay: OT_ER_ERaERa_0480: Odyssey Thera (OT) 8-hour HEK293T Protein-Complementation Assay for Estrogen Receptor-alpha/-alpha Homodimer (AID 2283351);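 also: rise in fluorescence from reassembled reporter fragments on ERα LBD homodimer in nucleus or whole cell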
# Summary of the method: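 HEK293T cells stably expressing the human ERα ligand-binding domain (aa 310-547) as a homodimer PCA were dosed with compound for 8 h. Gain of fluorescence intensity versus DMSO vehicle was read by laser scanning cytometry.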
# [3] = target: Androgen Receptor/SRC-1 Co-activator, AR (gene 367) (UniProt P10275); assay: OT_AR_ARSRC1_0960: Odyssey Thera (OT) 16-hour HEK293T Protein-Complementation Assay for Androgen Receptor/SRC-1 Co-activator (AID 2283353);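 also: actives raise the signal above DMSO so potency reflects increased AR and SRC-1 complex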
# Summary of the method: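 HEK293T cells stably expressing AR and SRC-1 fused to split Venus YFP fragments via (Gly4Ser)2 linkers were dosed for 16 h. Nuclear/cytoplasmic fluorescence ratio at 488 nm, ≥400 cells per image, fitted for gain of signal versus DMSO.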
# [4] = target: T1, Estrogen receptor (Homo sapiens) + Estrogen receptor beta (Homo sapiens) (UniProt P03372+Q92731); assay: OT_ER_ERaERb_1440: Odyssey Thera (OT) 24-hour HEK293T Protein-Complementation Assay for Estrogen Receptor-alpha/-beta Homodimer (AID 2283356);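 also: heteromer of ER alpha and ER beta binding domains; hits raise reporter fluorescence and both agonists and antagonists give an increase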
# Summary of the method: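 Stable HEK293T PCA line, ERα LBD 310-547 + ERβ LBD 263-489 fused to reporter fragments; 24 h treatment; fluorescence read by laser scanning cytometry; positive fitting direction relative to DMSO.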
# [5] = target: Estrogen receptor beta (Homo sapiens) (UniProt Q92731); assay: OT_ER_ERbERb_0480: Odyssey Thera (OT) 8-hour HEK293T Protein-Complementation Assay for Estrogen Receptor-beta/-beta Homodimer (AID 2283357);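 also: active means signal gain over DMSO baseline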
# Summary of the method: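 Fluorescence intensity, nuclear for agonists and nuclear plus cytoplasmic for antagonists, was quantified by laser scanning cytometry versus vehicle after 8 h treatment. The cells were HEK293T stably carrying ER beta LBD fragment-complementation partners.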
# [6] = target: Nuclear receptor subfamily 1 group I member 2 (Homo sapiens) (UniProt O75469); assay: NVS_NR_hPXR: NovaScreen (NVS) Nuclear Receptor Binding Assay for human Pregnane X Receptor (PXR) (AID 2283365);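 also: a drop in FRET signal versus DMSO baseline means the compound binds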
# Summary of the method: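 Human PXR protein, cell-free; compound added, incubated 2 h, TR-FRET read. Signal decrease vs DMSO = binding. Screened 25 uM duplicate, actives re-run as dilution series.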
# [7] = target: T1, Estrogen receptor (Homo sapiens) + Estrogen receptor beta (Homo sapiens); assay: OT_ER_ERaERb_0480: Odyssey Thera (OT) 8-hour HEK293T Protein-Complementation Assay for Estrogen Receptor-alpha/-beta Heterodimer (AID 2283352)
# Summary of the method: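 Compound added to HEK293T cells carrying split-reporter-tagged ER-alpha and ER-beta LBDs, incubated 8 hours, then imaged by laser scanning cytometer. Signal rise in nucleus, or nucleus and cytoplasm, over vehicle was fitted in the positive direction.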
# [8] = target: chimpanzee Androgen Receptor (AR), AR (gene 747460) (UniProt O97775); assay: NVS_NR_cAR: NovaScreen (NVS) Nuclear Receptor Binding Assay for chimpanzee Androgen Receptor (AR) (AID 2283346);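 also: radioligand displacement from AR measured by scintillation counting in a cell-free assay; a loss of bound radioligand signal versus DMSO counts as binding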
# Summary of the method: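 Radioligand binding to chimpanzee AR expressed in Sf9/Sf21 cells, cell-free, measured 72 h after dosing by lysate-based scintillation counting. Loss of signal vs DMSO; initial duplicate screen at 25 uM, actives retested in concentration series.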
# [9] = target: rat Mineralocorticoid Receptor (MR), Nr3c2 (gene 25672) (UniProt P22199); assay: NVS_NR_rMR: NovaScreen (NVS) Nuclear Receptor Binding Assay for rat Mineralocorticoid Receptor (MR) (AID 2283355)
# Summary of the method: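 Cell-free radioligand binding to mineralocorticoid receptor from adrenalectomized rat brain supernatant, scintillation counting after 24 h. Primary screen in duplicate at 25 uM; actives retested in concentration series. Loss of specific binding versus DMSO.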
# [10] = target: Retinoic acid receptor alpha (Homo sapiens) (UniProt P10276); assay: NVS_NR_hRAR_Antagonist: NovaScreen (NVS) Nuclear Receptor Binding Assay for human Retinoic Acid Alpha Receptor Antagonism (RAR) (AID 2283358)
# Summary of the method: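 Cell-free TR-FRET binding assay with extracted human RARalpha in antagonist mode, read 2 h after dosing. Loss of signal was fitted relative to DMSO; the primary screen used 25 uM in duplicate, with concentration series on follow-up.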
# [11] = target: human Peroxisome Proliferator-activated Receptor alpha (PPARa), PPARA (gene 5465) (UniProt Q07869); assay: NVS_NR_hPPARa: NovaScreen (NVS) Nuclear Receptor Binding Assay for human Peroxisome Proliferator-activated Receptor alpha (PPARa) (AID 2283359);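 also: activity means loss of TR-FRET signal versus DMSO baseline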
# Summary of the method: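 Cell-free TR-FRET binding assay with extracted PPARα protein, read 1 h after dosing. Primary screen in duplicate at 25 uM, with actives retested in concentration series. Loss of signal versus DMSO.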
# [12] = target: human Thyroid Receptor Alpha (TRa), THRA (gene 7067) (UniProt P10827); assay: NVS_NR_hTRa_Antagonist: NovaScreen (NVS) Nuclear Receptor Binding Assay for human Thyroid Receptor Alpha Antagonism (TRa) (AID 2283362);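 also: activity is loss of signal relative to DMSO baseline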
# Summary of the method: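 Extracted protein, cell-free; 1 h incubation after dosing; AlphaLISA chemiluminescence binding readout. DMSO = baseline/neg ctrl; signal loss = activity. Primary: duplicate, 25 uM; secondary: conc. series on actives.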
# [13] = target: Glucocorticoid receptor (Homo sapiens) (UniProt P04150); assay: NVS_NR_hGR: NovaScreen (NVS) Nuclear Receptor Binding Assay for human Glucocorticoid Receptor (GR) (AID 2283363)
# Summary of the method: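 Cell-free radioligand displacement assay on extracted human GR, read 16 h after dosing by filter-based scintillation counting. Screened in duplicate at 25 uM, then concentration series for actives; loss of signal versus DMSO baseline.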
# [14] = target: bovine Estrogen Receptor (ER), ESR1 (gene 407238) (UniProt P49884); assay: NVS_NR_bER: NovaScreen (NVS) Nuclear Receptor Binding Assay for bovine Estrogen Receptor (ER) (AID 2283345);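 also: actives lower the bound radioligand count which means they displace the ER ligand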
# Summary of the method: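 Displacement of a radioligand from estrogen receptor in bovine uterine membrane preparations; scintillation signal taken at 18 hours, DMSO as baseline. Single-concentration duplicates (25 uM) preceded concentration-response follow-up of actives.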
# [15] = target: Retinoic acid receptor alpha (Homo sapiens) (UniProt P10276); assay: NVS_NR_hRARa_Agonist: NovaScreen (NVS) Nuclear Receptor Binding Assay for human Retinoic Acid Alpha Receptor Agonism (RAR) (AID 2283361)
# Summary of the method: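 Cell-free TR-FRET binding readout with extracted receptor protein, read 2 hours after dosing; gain-of-signal fitted relative to DMSO. Screened in duplicate at 25 uM, actives then run in concentration-response.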
# Sequence of human Thyroid Receptor Alpha (TRa), THRA (gene 7067) (P10827 whole entry, looked up): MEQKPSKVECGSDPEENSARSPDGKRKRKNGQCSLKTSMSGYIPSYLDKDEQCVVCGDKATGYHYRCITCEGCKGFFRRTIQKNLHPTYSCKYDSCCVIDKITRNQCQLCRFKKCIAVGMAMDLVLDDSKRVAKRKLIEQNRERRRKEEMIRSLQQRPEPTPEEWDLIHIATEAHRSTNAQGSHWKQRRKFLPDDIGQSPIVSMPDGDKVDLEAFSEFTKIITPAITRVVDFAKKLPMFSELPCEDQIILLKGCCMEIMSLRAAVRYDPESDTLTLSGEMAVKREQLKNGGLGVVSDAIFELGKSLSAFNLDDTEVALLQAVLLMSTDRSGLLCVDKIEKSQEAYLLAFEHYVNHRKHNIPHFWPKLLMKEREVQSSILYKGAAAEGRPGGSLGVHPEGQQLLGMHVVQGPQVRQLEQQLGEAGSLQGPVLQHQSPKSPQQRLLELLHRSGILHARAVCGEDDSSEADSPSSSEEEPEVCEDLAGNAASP
# Sequence of Retinoic acid receptor alpha (Homo sapiens) (P10276 whole entry, looked up): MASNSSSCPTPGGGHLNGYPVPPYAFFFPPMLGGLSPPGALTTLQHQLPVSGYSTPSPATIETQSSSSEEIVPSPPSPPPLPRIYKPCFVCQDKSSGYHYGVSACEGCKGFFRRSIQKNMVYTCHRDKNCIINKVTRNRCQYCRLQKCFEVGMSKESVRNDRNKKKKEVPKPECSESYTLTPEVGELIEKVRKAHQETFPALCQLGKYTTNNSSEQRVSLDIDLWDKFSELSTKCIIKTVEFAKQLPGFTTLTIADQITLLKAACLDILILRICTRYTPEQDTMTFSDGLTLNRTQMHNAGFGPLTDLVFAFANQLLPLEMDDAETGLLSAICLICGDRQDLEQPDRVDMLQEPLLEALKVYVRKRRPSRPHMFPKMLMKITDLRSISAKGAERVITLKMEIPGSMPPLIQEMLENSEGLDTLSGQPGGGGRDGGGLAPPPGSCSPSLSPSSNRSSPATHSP
# Sequence of Nuclear receptor subfamily 1 group I member 2 (Homo sapiens) (O75469 whole entry, looked up): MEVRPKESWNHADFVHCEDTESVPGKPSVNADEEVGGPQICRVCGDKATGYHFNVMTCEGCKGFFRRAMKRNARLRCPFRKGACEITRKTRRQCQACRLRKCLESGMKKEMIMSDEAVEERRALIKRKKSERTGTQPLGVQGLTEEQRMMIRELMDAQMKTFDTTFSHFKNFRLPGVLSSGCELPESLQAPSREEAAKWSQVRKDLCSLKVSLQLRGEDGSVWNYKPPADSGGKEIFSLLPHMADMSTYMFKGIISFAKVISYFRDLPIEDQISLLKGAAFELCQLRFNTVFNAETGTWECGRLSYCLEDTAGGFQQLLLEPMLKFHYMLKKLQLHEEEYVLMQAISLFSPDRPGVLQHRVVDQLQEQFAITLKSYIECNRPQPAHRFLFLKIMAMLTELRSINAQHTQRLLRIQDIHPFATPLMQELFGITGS
# Sequence of human Peroxisome Proliferator-activated Receptor alpha (PPARa), PPARA (gene 5465) (Q07869 whole entry, looked up): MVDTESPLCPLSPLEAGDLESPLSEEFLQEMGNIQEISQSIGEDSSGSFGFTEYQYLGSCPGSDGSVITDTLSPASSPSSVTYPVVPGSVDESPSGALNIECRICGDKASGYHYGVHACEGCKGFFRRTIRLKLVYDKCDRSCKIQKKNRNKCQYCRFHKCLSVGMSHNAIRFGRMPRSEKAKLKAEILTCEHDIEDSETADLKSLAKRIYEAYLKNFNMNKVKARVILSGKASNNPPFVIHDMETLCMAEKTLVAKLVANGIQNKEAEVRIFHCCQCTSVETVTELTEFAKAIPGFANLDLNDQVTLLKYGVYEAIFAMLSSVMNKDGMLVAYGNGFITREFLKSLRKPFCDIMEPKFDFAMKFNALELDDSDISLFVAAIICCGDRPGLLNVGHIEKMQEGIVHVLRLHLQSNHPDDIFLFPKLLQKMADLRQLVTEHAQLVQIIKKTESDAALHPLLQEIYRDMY
# Sequence of Glucocorticoid receptor (Homo sapiens) (P04150 whole entry, looked up): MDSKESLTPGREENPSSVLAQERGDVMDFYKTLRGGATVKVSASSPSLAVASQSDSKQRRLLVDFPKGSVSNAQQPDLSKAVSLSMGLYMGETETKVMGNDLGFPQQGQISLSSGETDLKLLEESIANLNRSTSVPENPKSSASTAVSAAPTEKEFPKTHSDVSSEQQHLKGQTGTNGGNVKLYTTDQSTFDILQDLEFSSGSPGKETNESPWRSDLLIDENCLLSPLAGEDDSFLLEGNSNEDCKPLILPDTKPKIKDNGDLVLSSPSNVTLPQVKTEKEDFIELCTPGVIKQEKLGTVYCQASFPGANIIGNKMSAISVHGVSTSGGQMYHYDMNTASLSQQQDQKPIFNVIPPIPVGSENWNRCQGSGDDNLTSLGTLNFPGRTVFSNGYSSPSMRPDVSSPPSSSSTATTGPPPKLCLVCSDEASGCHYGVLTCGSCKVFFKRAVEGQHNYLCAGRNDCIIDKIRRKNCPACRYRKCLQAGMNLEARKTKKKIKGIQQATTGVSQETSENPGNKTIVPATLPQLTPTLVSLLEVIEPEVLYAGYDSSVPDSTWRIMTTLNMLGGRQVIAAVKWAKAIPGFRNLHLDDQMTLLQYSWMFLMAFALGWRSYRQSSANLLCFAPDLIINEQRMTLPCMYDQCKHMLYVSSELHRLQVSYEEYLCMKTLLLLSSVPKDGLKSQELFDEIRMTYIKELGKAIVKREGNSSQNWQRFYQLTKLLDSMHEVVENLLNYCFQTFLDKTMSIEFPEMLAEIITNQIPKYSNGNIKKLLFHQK
# Sequence of chimpanzee Androgen Receptor (AR), AR (gene 747460) (O97775 whole entry, looked up): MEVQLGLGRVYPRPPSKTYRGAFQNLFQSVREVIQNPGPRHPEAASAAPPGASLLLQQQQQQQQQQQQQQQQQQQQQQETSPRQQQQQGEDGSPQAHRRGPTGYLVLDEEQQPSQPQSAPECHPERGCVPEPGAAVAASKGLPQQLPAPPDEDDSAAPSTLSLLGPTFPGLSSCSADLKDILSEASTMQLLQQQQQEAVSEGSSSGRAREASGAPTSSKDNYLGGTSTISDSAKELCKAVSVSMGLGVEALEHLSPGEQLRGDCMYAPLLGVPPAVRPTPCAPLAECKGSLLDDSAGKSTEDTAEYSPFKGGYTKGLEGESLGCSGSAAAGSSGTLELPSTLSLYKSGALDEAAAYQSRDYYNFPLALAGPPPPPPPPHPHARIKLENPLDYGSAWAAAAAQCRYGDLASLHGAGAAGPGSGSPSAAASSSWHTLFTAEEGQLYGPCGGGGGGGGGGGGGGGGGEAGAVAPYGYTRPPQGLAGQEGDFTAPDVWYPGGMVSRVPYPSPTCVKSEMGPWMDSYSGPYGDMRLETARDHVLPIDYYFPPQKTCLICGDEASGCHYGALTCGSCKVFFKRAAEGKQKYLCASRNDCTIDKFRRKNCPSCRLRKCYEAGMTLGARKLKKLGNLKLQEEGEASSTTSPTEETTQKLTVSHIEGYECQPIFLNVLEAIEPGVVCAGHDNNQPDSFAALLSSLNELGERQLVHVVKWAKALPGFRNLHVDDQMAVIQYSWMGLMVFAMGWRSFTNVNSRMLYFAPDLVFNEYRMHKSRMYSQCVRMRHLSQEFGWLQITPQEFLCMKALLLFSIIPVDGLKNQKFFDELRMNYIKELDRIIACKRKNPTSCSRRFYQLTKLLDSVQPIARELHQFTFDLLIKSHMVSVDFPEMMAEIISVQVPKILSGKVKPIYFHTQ
# Sequence of rat Mineralocorticoid Receptor (MR), Nr3c2 (gene 25672) (P22199 whole entry, looked up): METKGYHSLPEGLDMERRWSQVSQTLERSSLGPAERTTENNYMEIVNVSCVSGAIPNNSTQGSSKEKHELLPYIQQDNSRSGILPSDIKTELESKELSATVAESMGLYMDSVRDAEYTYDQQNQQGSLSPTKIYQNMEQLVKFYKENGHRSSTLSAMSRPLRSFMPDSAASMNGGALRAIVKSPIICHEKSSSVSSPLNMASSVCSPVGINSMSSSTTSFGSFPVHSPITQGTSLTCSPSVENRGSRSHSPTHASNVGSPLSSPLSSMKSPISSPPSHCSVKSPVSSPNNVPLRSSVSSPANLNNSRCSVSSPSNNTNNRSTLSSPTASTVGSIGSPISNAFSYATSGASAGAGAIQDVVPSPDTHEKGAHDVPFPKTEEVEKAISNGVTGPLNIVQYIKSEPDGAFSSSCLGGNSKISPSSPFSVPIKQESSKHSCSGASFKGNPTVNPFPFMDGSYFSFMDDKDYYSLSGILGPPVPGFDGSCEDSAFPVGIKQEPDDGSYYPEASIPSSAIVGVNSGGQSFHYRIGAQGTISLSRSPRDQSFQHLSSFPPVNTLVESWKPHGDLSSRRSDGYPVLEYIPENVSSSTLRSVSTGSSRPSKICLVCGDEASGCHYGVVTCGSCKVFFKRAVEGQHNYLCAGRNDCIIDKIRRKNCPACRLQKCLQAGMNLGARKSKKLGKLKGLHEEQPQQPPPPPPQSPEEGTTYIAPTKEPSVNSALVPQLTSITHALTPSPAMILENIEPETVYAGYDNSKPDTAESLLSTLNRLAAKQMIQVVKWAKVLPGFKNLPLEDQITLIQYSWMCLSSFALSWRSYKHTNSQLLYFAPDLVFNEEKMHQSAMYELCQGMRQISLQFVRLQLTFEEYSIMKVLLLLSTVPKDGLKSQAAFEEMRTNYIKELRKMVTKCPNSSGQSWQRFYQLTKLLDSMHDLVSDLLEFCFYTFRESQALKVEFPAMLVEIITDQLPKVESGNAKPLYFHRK
structure (smiles),measurement,setting,value
COCCOC[C@H](CC1(C(=O)NC2CCC(C(=O)O)CC2)CCCC1)C(=O)Oc1ccc2c(c1)CCC2 (some centres undefined),outcome,[1],inactive
same,outcome,[2],inactive
same,outcome,[3],inactive
same,outcome,[4],inactive
same,outcome,[5],inactive
CNC(=O)[C@H]1O[C@@H](n2cnc3c(NCc4cc(Cl)ccc4OCc4cc(C)no4)ncnc32)[C@H](O)[C@@H]1N,AC50,[1],11.9 µM (active)
same,outcome,[2],inactive
same,outcome,[3],inactive
same,outcome,[4],inactive
same,outcome,[5],inactive
same,outcome,[6],inactive
Nc1ccc(S(=O)(=O)c2ccc(N)cc2)cc1,outcome,[1],inactive
same,outcome,[2],inactive
CC1(C)NC(=O)NC1=O,outcome,[1],inactive
same,outcome,[2],inactive
CC=Cc1ccc(O)c(OC)c1,AC50,[1],73.5 µM (active)
same,AC50,[2],57.6 µM (active)
Cc1ccc(N(C)C)cc1,outcome,[1],inactive
same,outcome,[2],inactive
same,outcome,[3],inactive
same,outcome,[4],inactive
CC(=O)Oc1ccccc1C(=O)O,outcome,[1],inactive
same,outcome,[2],inactive
same,outcome,[3],inactive
same,outcome,[4],inactive
same,outcome,[5],inactive
CC(=O)C(C)=CC1C(C)=CCCC1(C)C (centres undefined),outcome,[1],inactive
same,outcome,[2],inactive
CC(C)(C)c1cc(O)c(C(C)(C)C)cc1O,outcome,[1],inactive
same,outcome,[2],inactive
same,outcome,[7],inactive
same,AC50,[3],50 µM (active)
same,outcome,[4],inactive
same,outcome,[5],inactive
CCCCN(CCCC)CCCC,outcome,[8],inactive
same,outcome,[1],inactive
same,outcome,[2],inactive
same,outcome,[4],inactive
same,outcome,[5],inactive
O=c1[nH]cc(F)c(=O)[nH]1,outcome,[1],inactive
same,outcome,[2],inactive
same,outcome,[7],inactive
same,outcome,[9],inactive
same,outcome,[4],inactive
same,outcome,[5],inactive
Cc1cccc([N+](=O)[O-])c1C,outcome,[1],inactive
same,outcome,[2],inactive
same,outcome,[3],inactive
same,outcome,[4],inactive
same,outcome,[5],inactive
CCCCCCOCCO,outcome,[1],inactive
same,outcome,[2],inactive
same,outcome,[4],inactive
COc1ccc(C)cc1N,outcome,[1],inactive
same,outcome,[2],inactive
same,outcome,[3],inactive
same,outcome,[10],inactive
Cc1cc(=O)[nH]c(=S)[nH]1,outcome,[1],inactive
same,outcome,[2],inactive
C[C@]12C=CC(=O)C=C1CC[C@@H]1[C@@H]2C(=O)C[C@@]2(C)[C@H]1CC[C@]2(O)C(=O)CO,AC50,[8],14.8 µM (active)
same,outcome,[1],inactive
same,outcome,[2],inactive
same,AC50,[9],0.178 µM (active)
same,outcome,[5],inactive
Cc1ccccc1Cl,outcome,[1],inactive
same,outcome,[2],inactive
same,outcome,[3],inactive
Cc1cc(NC(=O)C(=O)O)cc(C)c1Oc1ccc(O)c2c1CCC2,outcome,[8],inactive
same,outcome,[1],inactive
same,outcome,[2],inactive
same,outcome,[3],inactive
same,outcome,[11],inactive
same,outcome,[12],inactive
CCCCCC(=O)O,outcome,[1],inactive
same,outcome,[2],inactive
same,outcome,[3],inactive
same,outcome,[4],inactive
same,outcome,[5],inactive
Nc1ccc2c(c1)C(=O)c1ccccc1C2=O,AC50,[8],19.8 µM (active)
same,outcome,[1],inactive
same,outcome,[12],inactive
same,outcome,[13],inactive
OC[C@@H](O)[C@@H](O)[C@H](O)[C@H](O)CO,outcome,[1],inactive
same,outcome,[2],inactive
CCOC(=O)CCC(=O)OCC,outcome,[1],inactive
same,outcome,[2],inactive
same,AC50,[9],25 µM (active)
same,outcome,[4],inactive
same,outcome,[5],inactive
same,outcome,[13],inactive
C=CCOC(=O)c1ccccc1C(=O)OCC=C,AC50,[8],14.5 µM (active)
same,outcome,[1],inactive
same,AC50,[2],63.1 µM (active)
same,outcome,[11],inactive
CC(C)c1ccc(C(=O)N=C(N)N)cc1S(C)(=O)=O,outcome,[14],inactive
same,outcome,[1],inactive
same,outcome,[4],inactive
same,outcome,[5],inactive
same,outcome,[6],inactive
O=c1c(O)c(-c2ccc(O)c(O)c2)oc2cc(O)cc(O)c12,outcome,[1],inactive
same,outcome,[2],inactive
same,AC50,[4],24.8 µM (active)
same,AC50,[5],2.32 µM (active)
same,outcome,[11],inactive
Cc1nc(C)nc(N2C[C@@H](C)N(c3ccnc([C@@H](C)O)n3)[C@@H](C)C2)n1,outcome,[2],inactive
NCCO,outcome,[1],inactive
same,outcome,[2],inactive
same,outcome,[10],inactive
NS(=O)(=O)c1cc2c(cc1Cl)NCNS2(=O)=O,outcome,[1],inactive
same,outcome,[2],inactive
same,outcome,[4],inactive
same,outcome,[5],inactive
CC1=C(/C=C/C(C)=C/C=C/C(C)=C/CO)C(C)(C)CCC1,outcome,[1],inactive
same,outcome,[2],inactive
same,outcome,[4],inactive
same,outcome,[5],inactive
same,outcome,[10],inactive
same,outcome,[11],inactive
same,outcome,[15],inactive
CCCCCCCCCCCCCO,outcome,[1],inactive
same,outcome,[2],inactive
same,outcome,[4],inactive
same,outcome,[5],inactive
CC(CO)OC(C)CO (centres undefined) (tested in a mixture with another compound),outcome,[1],inactive
same,outcome,[2],inactive
same,outcome,[11],inactive
same,outcome,[6],inactive
c1cc(-c2ccncc2)ccn1,outcome,[1],inactive
same,outcome,[2],inactive
same,outcome,[4],inactive
same,outcome,[5],inactive
CCCCCCCCCCO,outcome,[1],inactive
same,outcome,[2],inactive
same,outcome,[4],inactive
same,outcome,[5],inactive
same,outcome,[11],inactive
CCCCOC(=O)CCCCCCCCC(=O)OCCCC,outcome,[1],inactive
same,outcome,[2],inactive
same,outcome,[4],inactive
same,outcome,[5],inactive
same,outcome,[11],inactive
same,outcome,[15],inactive
same,outcome,[12],inactive
Cc1c(C(=O)O)c(O)cc2c1C(=O)c1c(O)c([C@@H]3O[C@H](CO)[C@@H](O)[C@H](O)[C@H]3O)c(O)c(O)c1C2=O,outcome,[1],inactive
same,outcome,[2],inactive
same,outcome,[4],inactive
same,outcome,[5],inactive
same,AC50,[12],17.3 µM (active)
COc1cc(S(=O)(=O)O)c(C)cc1N=Nc1c(O)ccc2cc(S(=O)(=O)O)ccc12,outcome,[1],inactive
same,outcome,[2],inactive
same,outcome,[13],inactive
Clc1cc(Cl)c(Cl)cc1Cl,outcome,[1],inactive
same,outcome,[2],inactive
same,outcome,[4],inactive
same,outcome,[5],inactive
O=C(N[C@@H](Cc1ccccc1)[C@@H](O)C(=O)N1C[C@@H](O)[C@@H](O)C1)c1cc2cc(Cl)ccc2[nH]1,outcome,[1],inactive
same,outcome,[2],inactive
same,outcome,[5],inactive
same,outcome,[13],inactive
O=C(O)CCCCC(=O)O,outcome,[1],inactive
same,outcome,[2],inactive
same,outcome,[4],inactive
same,outcome,[5],inactive
Oc1ccc2c(c1)OC[C@@H](N1CCC(O)(c3ccc(F)cc3)CC1)[C@H]2O,outcome,[1],inactive
same,outcome,[2],inactive
same,outcome,[4],inactive
same,outcome,[5],inactive
same,outcome,[11],inactive
CCOC(=O)C(C)(C)Oc1ccc(Cl)cc1,outcome,[1],inactive
same,outcome,[2],inactive
same,outcome,[4],inactive
same,outcome,[5],inactive
same,outcome,[12],inactive
same,outcome,[13],inactive
